# Data reported in PubChem BioAssay (EPA / NIEHS).
# Records with an inconclusive call do not appear. Activity calls are given as the source filed them. The calls were made as follows: active = hit-call score of the fitted dose curve at least 0.9, where 1 is the maximum; inconclusive = response in the unintended direction; inactive = score below 0.9.
# Key:
# [1] = molecular target: rat Adenylate Cyclase, Forskolin Stimulated, Adcy5 (gene 64532) (UniProt Q04400); assay: NVS_ENZ_rACFSKBinding: NovaScreen (NVS) Enzymatic Assay for rat Adenylate Cyclase, Forskolin Stimulated (AID 2283232)
# Procedure, shortened: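 Rat forebrain membrane preparation, cell-free, read 1 h after dosing by filter-based scintillation counting. Primary screen in duplicate at 25 uM; actives (e.g. ≥30% inhibition) rerun in concentration-response up to 50 uM; fit versus DMSO.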
# [2] = molecular target: rat Acetylcholinesterase (AChE), Ache (gene 83817) (UniProt P37136); assay: NVS_ENZ_rAChE: NovaScreen (NVS) Enzymatic Assay for rat Acetylcholinesterase (AChE) (AID 2283233)
# Procedure, shortened: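 Rat brain membrane acetylcholinesterase activity measured colorimetrically 0.33 h after compound addition, loss of signal relative to DMSO. Primary screen in duplicate at 25 uM; actives re-run as concentration-response with 50 uM top concentration.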
# [3] = molecular target: rat Constitutive Nitric Oxide Synthase (CNOS), Nos1 (gene 24598) (UniProt P29476); assay: NVS_ENZ_rCNOS: NovaScreen (NVS) Enzymatic Assay for rat Constitutive Nitric Oxide Synthase (CNOS) (AID 2283236)
# Procedure, shortened: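 Enzyme activity in rat brain membrane preparation, read 1 h after dosing by filter-based radiometric scintillation counting. Primary screen in duplicate at 25 uM; actives (e.g., ≥30% inhibition) then run in concentration-response up to 50 uM.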
# [4] = test system: rat Monoamine Oxidase, MAO-A, Peripheral (MAOAP), gene 29253; assay: NVS_ENZ_rMAOAP: NovaScreen (NVS) Enzymatic Assay for rat Monoamine Oxidase, MAO-A, Peripheral (MAOAP) (AID 2283237)
# Procedure, shortened: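 Rat liver mitochondrial membranes served as the MAO-A source, with enzyme activity measured by radiometric scintillation counting 1.17 hours after dosing. Loss of signal was fitted against DMSO; primary screen used 25 uM in duplicate, follow-up used concentration series.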
# [5] = test system: bovine Angiotensin II Receptor Type 2 (AT2), gene 407157; assay: NVS_GPCR_bAT2: NovaScreen (NVS) G Protein-Coupled Receptor Assay for bovine Angiotensin II Receptor Type 2 (AT2) (AID 2283240)
# Procedure, shortened: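 Radioligand displacement on bovine cerebellar membranes, 1 hour incubation, filter-based scintillation counting; loss of signal vs DMSO. Duplicate single-point screen at 25 uM, then concentration-response to 50 uM maximum.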
# Chain of rat Constitutive Nitric Oxide Synthase (CNOS), Nos1 (gene 24598) (P29476 whole entry, looked up): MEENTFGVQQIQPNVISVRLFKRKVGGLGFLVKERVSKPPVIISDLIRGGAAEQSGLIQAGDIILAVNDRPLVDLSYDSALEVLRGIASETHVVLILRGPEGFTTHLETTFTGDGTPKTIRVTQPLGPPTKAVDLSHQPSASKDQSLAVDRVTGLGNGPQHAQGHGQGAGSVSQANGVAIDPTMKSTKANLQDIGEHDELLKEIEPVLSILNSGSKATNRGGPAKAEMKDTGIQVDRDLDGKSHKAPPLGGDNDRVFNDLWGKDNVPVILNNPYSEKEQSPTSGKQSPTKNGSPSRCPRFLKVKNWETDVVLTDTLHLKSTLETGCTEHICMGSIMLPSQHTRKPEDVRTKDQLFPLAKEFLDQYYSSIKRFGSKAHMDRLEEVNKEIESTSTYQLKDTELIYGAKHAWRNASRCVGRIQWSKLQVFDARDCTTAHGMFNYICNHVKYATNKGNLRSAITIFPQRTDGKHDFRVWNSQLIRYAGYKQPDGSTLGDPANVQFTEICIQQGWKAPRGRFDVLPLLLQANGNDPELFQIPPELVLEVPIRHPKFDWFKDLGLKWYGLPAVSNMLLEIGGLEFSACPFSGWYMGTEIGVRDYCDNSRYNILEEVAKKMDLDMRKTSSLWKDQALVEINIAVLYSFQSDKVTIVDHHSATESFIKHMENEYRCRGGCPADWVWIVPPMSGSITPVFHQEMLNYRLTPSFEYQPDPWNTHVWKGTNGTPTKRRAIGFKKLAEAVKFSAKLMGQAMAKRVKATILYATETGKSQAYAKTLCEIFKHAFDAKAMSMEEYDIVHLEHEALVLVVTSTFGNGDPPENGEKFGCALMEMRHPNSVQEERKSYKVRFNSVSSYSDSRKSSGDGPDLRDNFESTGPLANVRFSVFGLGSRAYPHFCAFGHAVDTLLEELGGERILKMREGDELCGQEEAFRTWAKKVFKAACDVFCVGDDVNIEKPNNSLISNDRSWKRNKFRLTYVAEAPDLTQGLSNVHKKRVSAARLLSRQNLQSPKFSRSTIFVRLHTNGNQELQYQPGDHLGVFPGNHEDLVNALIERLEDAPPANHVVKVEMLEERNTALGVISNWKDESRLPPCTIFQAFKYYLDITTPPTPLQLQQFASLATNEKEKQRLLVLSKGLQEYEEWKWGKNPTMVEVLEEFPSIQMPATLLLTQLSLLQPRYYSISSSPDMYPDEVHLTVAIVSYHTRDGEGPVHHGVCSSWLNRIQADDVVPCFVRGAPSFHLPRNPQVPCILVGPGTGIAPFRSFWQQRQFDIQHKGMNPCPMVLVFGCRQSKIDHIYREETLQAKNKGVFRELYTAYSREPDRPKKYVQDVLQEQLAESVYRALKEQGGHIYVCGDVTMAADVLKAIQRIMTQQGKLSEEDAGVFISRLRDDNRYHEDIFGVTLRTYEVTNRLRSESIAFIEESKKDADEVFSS
# Chain of rat Adenylate Cyclase, Forskolin Stimulated, Adcy5 (gene 64532) (Q04400 whole entry, looked up): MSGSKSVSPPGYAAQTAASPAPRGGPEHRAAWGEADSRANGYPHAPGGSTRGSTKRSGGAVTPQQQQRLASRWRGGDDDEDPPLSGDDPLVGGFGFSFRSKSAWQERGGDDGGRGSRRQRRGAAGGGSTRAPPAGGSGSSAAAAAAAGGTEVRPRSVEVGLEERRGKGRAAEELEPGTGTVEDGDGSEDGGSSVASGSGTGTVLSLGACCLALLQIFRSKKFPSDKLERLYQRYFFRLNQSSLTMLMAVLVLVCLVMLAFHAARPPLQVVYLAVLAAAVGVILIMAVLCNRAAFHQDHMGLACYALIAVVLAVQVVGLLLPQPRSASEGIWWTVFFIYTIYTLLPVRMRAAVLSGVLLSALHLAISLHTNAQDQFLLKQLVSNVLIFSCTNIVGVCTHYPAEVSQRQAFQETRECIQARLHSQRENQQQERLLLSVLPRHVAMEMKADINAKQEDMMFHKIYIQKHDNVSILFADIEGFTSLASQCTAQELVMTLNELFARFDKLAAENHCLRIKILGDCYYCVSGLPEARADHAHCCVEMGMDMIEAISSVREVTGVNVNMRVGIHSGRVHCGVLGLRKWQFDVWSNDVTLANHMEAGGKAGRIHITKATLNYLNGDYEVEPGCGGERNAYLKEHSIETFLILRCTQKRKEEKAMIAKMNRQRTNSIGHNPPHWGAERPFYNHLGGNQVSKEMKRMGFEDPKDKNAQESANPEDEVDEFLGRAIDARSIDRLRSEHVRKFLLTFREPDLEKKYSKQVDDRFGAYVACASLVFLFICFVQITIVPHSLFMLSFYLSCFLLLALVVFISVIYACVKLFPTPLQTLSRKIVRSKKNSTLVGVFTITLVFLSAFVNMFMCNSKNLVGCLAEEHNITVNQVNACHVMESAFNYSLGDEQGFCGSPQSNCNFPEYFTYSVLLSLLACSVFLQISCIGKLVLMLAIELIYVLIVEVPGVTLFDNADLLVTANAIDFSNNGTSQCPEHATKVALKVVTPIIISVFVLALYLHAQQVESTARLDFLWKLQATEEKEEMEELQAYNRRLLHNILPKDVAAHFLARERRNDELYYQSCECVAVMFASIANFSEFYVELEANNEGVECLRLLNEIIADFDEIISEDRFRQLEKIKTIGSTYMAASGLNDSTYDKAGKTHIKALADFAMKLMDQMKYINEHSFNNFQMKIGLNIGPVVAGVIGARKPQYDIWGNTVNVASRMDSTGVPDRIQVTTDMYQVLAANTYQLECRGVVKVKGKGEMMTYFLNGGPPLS
# Chain of rat Acetylcholinesterase (AChE), Ache (gene 83817) (P37136 whole entry, looked up): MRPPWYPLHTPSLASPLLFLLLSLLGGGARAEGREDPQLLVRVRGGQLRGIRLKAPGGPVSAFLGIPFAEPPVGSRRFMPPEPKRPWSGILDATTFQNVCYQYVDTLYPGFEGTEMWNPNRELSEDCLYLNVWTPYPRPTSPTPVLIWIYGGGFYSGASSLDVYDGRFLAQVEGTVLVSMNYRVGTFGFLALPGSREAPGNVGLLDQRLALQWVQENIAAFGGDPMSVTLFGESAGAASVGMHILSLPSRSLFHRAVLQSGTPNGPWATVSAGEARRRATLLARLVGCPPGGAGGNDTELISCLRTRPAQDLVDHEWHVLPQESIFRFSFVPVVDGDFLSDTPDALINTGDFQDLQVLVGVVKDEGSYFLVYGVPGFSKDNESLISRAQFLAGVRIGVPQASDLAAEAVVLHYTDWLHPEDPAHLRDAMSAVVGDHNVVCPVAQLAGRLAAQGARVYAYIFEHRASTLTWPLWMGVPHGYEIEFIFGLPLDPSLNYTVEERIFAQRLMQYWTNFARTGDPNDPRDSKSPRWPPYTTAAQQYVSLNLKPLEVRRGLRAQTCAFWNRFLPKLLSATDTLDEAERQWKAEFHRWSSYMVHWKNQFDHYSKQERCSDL
smiles,measurement,setting,value
CC(C)(c1ccccc1)c1ccc(O)cc1,outcome,[1],inactive
C[C@]12CCC(=O)C=C1CC[C@@H]1[C@@H]2CC[C@]2(C)C(=O)CC[C@@H]12,AC50,[2],24.4 µM (active)
CN(C)CCO,outcome,[3],inactive
CN(C)c1nc(=O)n(C2CCCCC2)c(=O)n1C,outcome,[3],inactive
Cc1cc(O)ccc1Cl,AC50,[4],19.1 µM (active)
CCNc1nc(NC(C)C)nc(SC)n1,outcome,[5],inactive
